NadD inh: inhibitors of Staphylococcus aureus NadD. inhibition, % at 20 µM. AID 602399. purified NadD enzyme, colorimetric absorbance read-out. 360,000 compounds, 0.78% hits; in the data active = inhibition above about 26%
B2AR ag: agonists of human beta-2 adrenergic receptor inducing internalization | P07550 | Am2.2-beta2AR cells, FAP receptor internalization, flow cytometry | response, % (concentration not given with the values) | 340,000 compounds, 0.43% hits | AID 504454;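 active = response above a set limit, near 3 SD of response in nonfluorescent compounds, cut at about 42% in these data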
GRK2 aptamer HTS: human GRK2 inhibition via aptamer displacement; inhibition of aptamer binding, % at 10 µM; 330,000 compounds, 0.59% hits; bead flow cytometry, FAM-aptamer displacement from GRK2; P25098; AID 488847;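 active = inhibition of aptamer binding above 40%, roughly 3 SD of noise, on plates passing a quality check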;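 note: median bead fluorescence of bound FAM aptamer so fluorescent compounds give negative values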
PP1 inh: PP1-alpha (human) inhibition in PP5 counter-screen | purified PP1alpha, OMFP fluorescence | 320,000 compounds, 0.9% hits | AID 2235 | inhibition, % at 6.7 µM;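 active = inhibition above the mean inhibition of all tested compounds plus 3 SD, computed separately for each screening campaign, cut at about 15% in these data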
Target sequence (P62136 whole entry, looked up): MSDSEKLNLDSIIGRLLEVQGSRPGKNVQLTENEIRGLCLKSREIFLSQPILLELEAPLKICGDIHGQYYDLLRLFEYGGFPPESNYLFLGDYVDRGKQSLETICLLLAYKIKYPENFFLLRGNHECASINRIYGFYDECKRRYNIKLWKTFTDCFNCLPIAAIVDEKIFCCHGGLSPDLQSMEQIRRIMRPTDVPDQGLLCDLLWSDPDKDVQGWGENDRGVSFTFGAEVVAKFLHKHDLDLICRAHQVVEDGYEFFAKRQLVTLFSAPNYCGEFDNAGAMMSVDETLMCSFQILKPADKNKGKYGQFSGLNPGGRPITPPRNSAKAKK
Granule exo inh: blocks lytic granule exocytosis. TALL-104 LAMP-1 surface exposure, flow cytometry; cells stimulated with thapsigargin and PMA. inhibition, % at 10 µM. 360,000 compounds, 0.66% hits;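 active = inhibition above about 55%, limit read from the data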
Exocytosis CP01: lytic granule exocytosis inhibition. inhibition, % at 10 µM. shares compounds with Granule exo inh. TALL-104 cells, LAMP-1 externalization, flow cytometry; stimulated with PMA plus thapsigargin. 1,500 compounds, 11% hits; in the data active = inhibition above about 60%
Hits are given with their value; . = inactive; / = no result shown; ! = repeats disagree. Only some compounds are listed: those with a hit (about 2.9% of all), similar ones and a draw of the others.

SMILES | NadD inh | B2AR ag | GRK2 aptamer HTS | PP1 inh | Granule exo inh | Exocytosis CP01
N#C/C(=C\c1ccncc1)c1nc2ccccc2[nH]1 | . | . | / | / | . | /
Cc1cc(N2CCOCC2)ccc1/C=C1\NC(=O)N(CC(=O)Nc2ccc(F)cc2)C1=O | . | . | . | . | . | /
COc1cccc(N2CCN(c3ncnc4c3[nH]c3ccc(F)cc34)CC2C)c1 (centres undefined) | . | . | . | . | 98.5 | 103.6
CCCc1cc(=O)oc2cc(C)cc(OCC(=O)Nc3cccnc3)c12 | . | . | . | . | . | /
CCOc1ccc(Cl)cc1-c1cc(C(=O)Nc2ccc(F)cc2)[nH]n1 | . | / | / | / | . | /
CC(C)[C@H](NC(=O)c1ccccc1)C(=O)OCC(=O)N1CCc2ccccc2C1 | . | . | . | . | 68.3 | .
CCC1CCC(N2CCN(c3ccc([N+](=O)[O-])cc3)CC2)CC1 (centres undefined) | . | . | . | / | 74.5 | .
COc1cccc(CN(C)C(c2ccccc2)c2ccccc2)c1OC | . | . | . | . | 88.8 | .
COc1ccccc1CCC(=O)NCCCn1ccc2ccccc21 | . | . | . | . | 71.5 | .
Cc1ccc(S(=O)(=O)N[C@@H](C)C(=O)OCC(=O)N2c3ccccc3NC(=O)C2(C)C)cc1 | . | . | . | . | . | /
COc1ccc(OC)c(C2=Nn3c(nnc3C3CCCCC3)SC2)c1 | . | . | . | . | 72.6 | .
COc1ccc(-c2[nH]c(-c3ccccc3)nc2SCC(=O)Nc2nccs2)cc1 | . | . | . | . | . | /
COC(=O)C1CCN(CCCOc2ccc(CN3CCN(c4ccc([N+](=O)[O-])cc4)CC3)cc2)CC1 | . | . | . | . | 83.7 | .
O=C(NCc1cccs1)C(=O)NCC1OCCCN1S(=O)(=O)c1ccccc1 (centres undefined) | . | . | . | . | . | /
CCN1CCN(Cc2ccc(NC(=O)c3cc(NC(=O)C(=O)c4c[nH]c5ccccc45)cc(OC)c3)cc2C(F)(F)F)CC1 | . | . | . | . | 56.1! | 85.8
COc1ccccc1C(=O)Nc1ccc(NC(=O)c2ccco2)cn1 | . | . | . | . | . | /
COc1ccc(C2/C(=C(/O)c3ccc(C)cc3)C(=O)C(=O)N2c2ccccn2)cc1 (centres undefined) | . | . | . | . | . | /
O=C(Nc1cnn(Cc2ccccc2)c1)c1cc2nc(-c3ccco3)cc(C(F)(F)F)n2n1 | . | . | . | . | 96.2 | .
Cc1cc(N2C(=O)C(O)=C(C(=O)c3cccs3)C2c2ccccc2)no1 (centres undefined) | . | . | . | . | . | /
C=CCn1c2ccccc2c2nnc(SCCCn3c(=O)[nH]c4ccccc43)nc21 | . | . | / | / | 66.7 | .
Fc1ccc(CNCCC(Cc2ccccc2)c2ccco2)cc1 (centres undefined) | . | . | . | . | 78.5 | .
COc1ccccc1CCNC(=O)Cn1ccc2cc(S(=O)(=O)N3CCC(C)CC3)ccc21 | . | . | . | . | 59.9 | .
COc1cc(/C(C)=N/N2CCN(c3ccccc3OC)CC2)ccc1O | . | . | . | . | . | /
COc1ccc(C(=O)N/N=C/c2ccc3cccc(OCc4ccccc4)c3n2)cc1 | . | . | . | . | . | /
Oc1cccc(/C=N/Nc2ncnc3c2ncn3Cc2ccccc2)c1 | . | . | . | . | . | /
SMILES | NadD inh | B2AR ag | GRK2 aptamer HTS | PP1 inh | Granule exo inh | Exocytosis CP01
Cc1cc(C)cc(Oc2nc3ccccn3c(=O)c2/C=C(\C#N)C(=O)NC2CCS(=O)(=O)C2)c1 (centres undefined) | . | . | . | . | . | /
Cc1ccc(C(=O)OCCn2cc(C#N)c(=O)[nH]c2=O)cc1 | . | . | . | . | . | /
O=c1c2ccccc2sn1-c1ccc(Cl)cc1 | . | / | / | / | 79.2 | 103.8
O=C(COC(=O)/C=C/c1ccc(F)cc1)Nc1ccccc1-c1ccccc1 | . | . | . | . | . | /
COC(=O)N1[C@H](C)C=C[C@]1(Cc1ccccc1)C(=O)OC | . | . | . | . | 57.2 | .
COc1ccc(CC(CN)c2ccccc2)cc1 (centres undefined) | . | . | . | . | 57.5 | .
c1ccc2c(N3CCCC3)nc(-c3ccncc3)nc2c1 | . | . | . | . | 60.5 | .
CCN(CC)CCSc1nnc2c3ccccc3n(CCc3ccccc3)c2n1 | . | . | . | . | 60.1 | .
CC(=O)c1c(C)n(-c2cccc(Cl)c2)c2ccc(O)cc12 | . | . | . | . | 80.7 | .
Cc1ccc(/C=C2/NC(=O)N(Cc3ccccc3)C2=O)o1 | . | . | . | . | 57.5 | .
Cc1cc(Nc2cccc(Cl)c2)nc(NCc2ccccc2)n1 | . | . | . | 16.2 | 70.2 | .
CC1(OC(=O)C2CCCC2)C(=O)C=C2C=C(c3ccsc3)N(CC3CC3)C=C2C1=O (centres undefined) | . | . | . | . | . | /
CCOc1ccc(S(=O)(=O)Nc2cccc(C(=O)N3CCN(c4ccccn4)CC3)c2)cc1 | . | / | / | / | 55.5 | .
CC1CCCN(C(=O)COC(=O)C2=COCCO2)C1 (centres undefined) | . | . | . | / | . | /
CCOC(=O)Cc1csc(-n2sc3ccccc3c2=O)n1 | . | . | . | . | 78.4 | .
O=C1CC(Cc2ccccc2)C(=O)N1CCc1ccc2c(c1)OCO2 (centres undefined) | . | . | . | . | 76.5 | .
COc1ccc(C(=O)C2CCCN(Cc3cccn3-c3ccc(Cl)cn3)C2)c(OC)c1 (centres undefined) | . | . | . | . | 68.5 | .
C#CCOCCOCCOCCNc1nc(N2CCN(C(=O)[C@H](C(C)C)n3cc(CCO)nn3)CC2)nc(N2CCN(C(=O)[C@H]([C@@H](C)CC)n3cc(CCC(=O)O)nn3)CC2)n1 | . | . | / | / | . | /
CC(C)(C)C1CCC(=O)N(CCOc2ccccc2)CC1 (centres undefined) | . | . | . | . | 67.1 | .
CCOC(=O)COc1ccc2nsnc2c1 | . | . | . | . | . | /
CCC(=O)/C=C1/Sc2ccc(OC)cc2N1CCO | . | . | . | . | . | /
COc1ccc(NC(=O)N(C2CCCCC2)C2CCN(C(C)C)CC2)c(OC)c1 | . | . | / | / | 70.2 | .
O=C(Nc1ccccc1C(F)(F)F)c1ccsc1 | . | . | . | . | . | /
CC(C)(C)n1nnnc1C(c1cccs1)N(Cc1ccccc1)Cc1ccco1 (centres undefined) | . | . | . | . | 77.9 | .
CCCOC(=O)c1c(-c2ccc(C)cc2C)csc1NC(=O)C1C2CCC(O2)C1C(=O)O (centres undefined) | . | . | . | . | . | /
Cc1cccc(C(=O)Nc2cc(S(=O)(=O)N3CCOCC3)ccc2N2CCCC2)c1 | . | . | / | / | . | /
Cc1ccc(-n2sc3ccccc3c2=O)cc1 | . | . | . | . | 74.2 | .
Nc1nnnn1/N=C/c1ccccc1OCc1ccc(Cl)cc1Cl | . | . | . | . | . | /
